PME-1 inh: PME-1 inhibitors via competitive probe labeling, primary screen, biochemical, fluorescence polarization, FP-Rh probe, HTS. recombinant PME-1. inhibition, % at 5.9 µM. hit rate 0.53% among 320,000;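 active means inhibition above the campaign mean of all compounds plus 3 SD, cut at about 26% in these data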;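 further: competitive labeling of PME-1 active site by serine hydrolase directed probe; inhibitors block probe labeling so polarization falls and inhibition rises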
LYPLA1 counter: LYPLA1 inhibitors, primary screen, counter-screen for PME1 inhibitor project, biochemical, fluorescence polarization, FP-Rh probe ABPP; Acyl-protein thioesterase 1 (Homo sapiens), O75608; recombinant LYPLA1; inhibition, % at 5.9 µM; hit rate 0.16% among 320,000; AID 2174, 2009;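 active means inhibition above the mean of all tested compounds plus 3 SD, set per campaign, cut at about 14% in these data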;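 further: inhibitors block serine hydrolase probe labeling of LYPLA1 so polarization falls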
Target sequence (O75608 whole entry, looked up): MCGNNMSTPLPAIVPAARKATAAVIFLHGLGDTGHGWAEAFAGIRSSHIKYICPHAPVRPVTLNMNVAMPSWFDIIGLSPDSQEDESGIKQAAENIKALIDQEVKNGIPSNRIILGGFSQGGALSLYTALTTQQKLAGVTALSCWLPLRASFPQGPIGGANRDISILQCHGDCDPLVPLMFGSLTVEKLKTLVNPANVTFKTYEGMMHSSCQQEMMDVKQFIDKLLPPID
LYPLA2 counter: LYPLA2 inhibitors, primary screen, counter-screen for PME1 inhibitor project, biochemical, fluorescence polarization, FP-Rh probe ABPP; AID 2177, 2009; recombinant LYPLA2; hit rate 0.38% among 320,000; inhibition, % at 5.9 µM;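 active means inhibition above the screen-wide mean plus 3 SD, limit set per campaign, cut at about 26% in these data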
Target sequence (O95372 whole entry, looked up): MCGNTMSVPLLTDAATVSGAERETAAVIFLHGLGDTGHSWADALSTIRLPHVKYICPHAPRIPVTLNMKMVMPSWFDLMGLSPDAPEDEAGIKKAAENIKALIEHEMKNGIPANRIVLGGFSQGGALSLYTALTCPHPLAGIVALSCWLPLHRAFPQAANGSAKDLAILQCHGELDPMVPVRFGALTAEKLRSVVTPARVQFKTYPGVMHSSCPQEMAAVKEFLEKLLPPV
GSTO1 inh: inhibitors of recombinant GSTO1, primary screen, counter-screen for RBBP9 inhibitor project, biochemical, fluorescence polarization | Glutathione S-transferase omega-1 (Homo sapiens), P78417 | activity-based probe fluorescence polarization | inhibition, % at 5.96 µM | hit rate 1.1% among 300,000 | AID 1974, 2009;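 active means inhibition above the campaign mean inhibition plus 3 SD, cut at about 35% in these data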
Fam108B inh: mouse Fam108B serine hydrolase inhibitors, primary screen, counter-screen for RBBP9 inhibitor project, biochemical, fluorescence polarization; recombinant Fam108B, FP-Rh probe fluorescence polarization; inhibition, % at 9.51 µM; hit rate 0.33% among 300,000; AID 1947, 2009;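 active means inhibition above the screen mean inhibition plus 3 SD, computed separately per campaign, cut at about 18% in these data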;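 further: inhibitors lower polarization as less probe binds the enzyme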
PAD4 FP inh: human PAD4 inhibitors, primary screen, biochemical, fluorescence polarization, 1536-well format. recombinant PAD4, RCA probe fluorescence polarization. inhibition, % at 6.36 µM. hit rate 0.41% among 330,000;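 active means percent inhibition above a cutoff equal to the mean of all tested compounds plus 3 SD, cut at about 15% in these data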
LYPLA2 confirm: LYPLA2 inhibitors, retest, confirmation, counter-screen for PME1 inhibitor project, biochemical, fluorescence polarization, FP-Rh probe ABPP | AID 2232, 2010 | shares compounds with LYPLA2 counter | hit rate 72% among 1,100 | inhibition, % at 5.9 µM | recombinant LYPLA2;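 active means mean inhibition across replicates above the hit cutoff set in the primary screen, cut at about 26% in these data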;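 further: blocked labeling of the enzyme by serine hydrolase FP-Rh probe lowers polarization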
PAD4 confirm: human PAD4 inhibitors, confirmation, biochemical, fluorescence polarization. shares compounds with PAD4 FP inh. hit rate 28% among 1,200. recombinant PAD4, RCA probe fluorescence polarization. inhibition, % at 6.36 µM;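 active means mean inhibition across replicates above the hit cutoff set by the earlier primary screen, cut at about 15% in these data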;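 further: inhibitors block active-site labeling by the probe so polarization falls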
A number is an active result; n = inactive; x = not tested or not shown. Hits are enriched below; roughly 1.7% of the tested compounds scored in any of these assays.

SMILES	PME-1 inh	LYPLA1 counter	LYPLA2 counter	GSTO1 inh	Fam108B inh	PAD4 FP inh	PAD4 confirm	others
Cc1ccc(OCC(=O)Nc2oc(-c3ccccc3)c(-c3ccccc3)c2C#N)cc1	n	n	n	n	n	n	x
CC(C)(C)NC(=O)C(c1ccc(-c2ccccc2)cc1)N(C[C@H]1CC[C@@H]([C@@H]2CC[C@H](CO)O2)O1)C(=O)c1ccc(C(C)(C)C)cc1 (some centres undefined)	x	x	x	x	x	n	x
COc1ccc(C2=CC(c3ccc(OC)c(OC)c3)NC(=S)N2)cc1 (centres undefined)	n	n	n	n	n	49.0	55.7
COC(=O)c1cc(NC(=O)c2ccccc2)c(=O)oc1C	n	n	27	n	n	n	x	LYPLA2 confirm=n
CCC(=O)Nc1ccccc1C(=O)C(=O)Nc1ccccc1	n	n	n	n	n	19.9	n
COc1cc(C(=O)c2nccc3cc(OC)c(OC)cc23)c([N+](=O)[O-])cc1OC	n	n	n	55	n	40	n
Cc1ccc(S(=O)(=O)N(C)c2ccc(C(=O)Nc3cccnc3)cc2)cc1	n	n	n	n	n	n	x
O=C(NCc1ccccn1)Nc1ccccc1C(F)(F)F	n	n	n	n	n	35	n
CC1=NN(c2ccc(Cl)c(C(=O)O)c2)C(=O)C1	n	n	n	72.2	n	35.9	n
Cc1ccc(S(=O)(=O)CCC(=O)OCC(=O)NC(C)c2ccc(F)cc2)cc1 (centres undefined)	n	n	n	x	x	n	x
CC(C)(C)c1ccc(COc2ccsc2C(=O)O)cc1	n	n	n	n	n	n	x
Cc1ccc(NC(=O)CN(C)C(=O)Cc2c[nH]c3ccccc23)cc1	x	x	x	x	x	n	x
COc1ccc(CCNC(N)=S)cc1OC	n	n	n	n	n	n	x
COCCNC(=O)C(c1ccncc1)N(C(=O)Cn1nnc2ccccc21)c1ccc(OC)cc1 (centres undefined)	n	n	n	n	n	16.0	18.6
Clc1ccc(C[n+]2csc3ccccc32)cc1	n	n	n	n	n	19	34
Cc1ccc([C@@H]2CC=C(C(=O)O)[C@H](c3ccccc3)N2S(=O)(=O)c2ccccc2C)cc1	x	x	x	x	x	n	x
O=C(N/N=C/c1ccc[nH]1)c1cc(-c2ccc(Cl)cc2)nc2ccccc12	n	n	n	n	n	n	x
Cc1nnc(NC(=O)CCSc2ccc(Cl)cc2)s1	n	n	n	n	n	n	x
O=C(NNc1ccccc1[N+](=O)[O-])NC1CCCCC1	n	n	n	n	n	n	x
COc1ccc(C2=NN(c3ccccc3)C(=O)/C2=C\c2ccc(O)c(OC)c2)cc1	n	n	n	54	n	67	n
Cc1ccccc1C1CC(=O)Oc2cc(O)ccc21 (centres undefined)	x	x	x	x	x	82	78
COC/C=C/C1=CC2=CC(=O)C(C)(OC(=O)c3cnc4ccccc4n3)C(=O)C2=CN1CC1CC1 (centres undefined)	n	n	n	n	n	23.8	n
CCCCC(CCC(=O)O)(C(=O)OCC)c1csc(N)n1 (centres undefined)	n	n	n	n	n	n	x
CCn1c(-c2cc(Br)cc(OC)c2O)nc2cc(S(=O)(=O)N(C)C)ccc21	n	n	n	n	n	18	22
CC(C)(C)c1ccc(Cn2nnc3c(=O)[nH]c(C4CCN(C(=O)Cc5cccs5)CC4)nc32)cc1	n	n	27	n	n	37	n	LYPLA2 confirm=n
CN(C)CCCn1cnc2c(c1=N)C(c1ccccc1)c1ccc3ccccc3c1O2 (centres undefined)	n	n	n	n	n	n	x
COCCNC(=O)CSc1ncnc2sccc12	n	n	n	n	n	n	x
Cc1ccccc1NC1=C(Cl)C(=O)OC1OC(=O)c1ccccc1C (centres undefined)	n	n	n	n	n	43.9	n
Cc1no[n+]([O-])c1COc1cccc(/C=N/Nc2nncn2N)c1	n	n	n	n	n	32.3	n

Screens deposited in PubChem BioAssay by The Scripps Research Institute Molecular Screening Center.
